From PubChem BioAssay (NCI)
This is part of a sample that, as a whole, favours compounds with a hit. Of some 79,000 tested, about 15% had one in any assay. Activity calls are given as the source filed them. No stated cut-off is given here; in the data, active means growth inhibition above about 70%; inactive means the rest.

Experiments:
[1] = NCI Yeast Anticancer Drug Screen. Data for the rad52 strain (AID 147);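 further: 0% = growth of vehicle-treated control cultures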; conditions: S. cerevisiae rad52 mutant growth inhibition, stronger effect = higher value
Method in brief: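 Measured: yeast growth inhibition. System: strain with a defined DNA damage repair alteration. Reference: vehicle-treated control cultures.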

[2] = NCI Yeast Anticancer Drug Screen. Data for the wt1 strain (AID 149);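 further: 0% = growth of vehicle-treated wt1 cultures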; conditions: S. cerevisiae wt1 strain (SPY 50644) growth inhibition, stronger effect = higher value
Method in brief: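 Readout: yeast growth inhibition, normalised to vehicle controls, in the wt1 strain exposed to test compounds.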

[3] = NCI Yeast Anticancer Drug Screen. Data for the rad50EPP+ strain (AID 151);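 further: 0% = growth of vehicle-treated control cultures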; conditions: S. cerevisiae rad50 mutant strain, stronger effect = higher value
Method in brief: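 One strain with a rad50 alteration (rad50EPP+) was compound-treated, its growth then compared to that of vehicle controls.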

[4] = NCI Yeast Anticancer Drug Screen. Data for the mgt1 strain (AID 153); conditions: S. cerevisiae mgt1 mutant growth inhibition, stronger effect = higher value
Method in brief: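 After exposure of the mgt1 yeast mutant to compound, growth was measured and reported as inhibition compared with vehicle controls.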

[5] = NCI Yeast Anticancer Drug Screen. Data for the rad50 strain (AID 155);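 further: 0% = growth of vehicle-only cultures of the same strain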; conditions: S. cerevisiae rad50 strain growth inhibition, stronger effect = higher value
Method in brief: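 Compounds were tested on a yeast strain with an engineered DNA damage repair alteration; the reported value is growth inhibition normalised to vehicle treatment.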

[6] = NCI Yeast Anticancer Drug Screen. Data for the mec2-1 strain (AID 157); conditions: S. cerevisiae mec2-1 strain, stronger effect = higher value
Method in brief: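 Test agents were screened against the mec2-1 yeast strain, with defined DNA repair or cell cycle alteration. Growth was scored as inhibition against vehicle-only controls.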

[7] = NCI Yeast Anticancer Drug Screen. Data for the rad14 strain (AID 159);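 further: 0% = growth of vehicle-treated control cultures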; conditions: S. cerevisiae rad14 strain growth inhibition, stronger effect = higher value
Method in brief: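 Compound-treated yeast with a defined DNA-repair lesion; growth inhibition normalised to vehicle-treated cultures.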

[8] = NCI Yeast Anticancer Drug Screen. Data for the sgs1 mgt1 strain (AID 161);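 further: 0% = growth of cultures given vehicle only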; conditions: S. cerevisiae sgs1 mgt1 strain, stronger effect = higher value
Method in brief: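 Genetically altered yeast, compound exposure, growth inhibition relative to vehicle.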

[9] = NCI Yeast Anticancer Drug Screen. Data for the CLN2oe strain (AID 163);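 further: 0% = growth of vehicle-only control cultures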; conditions: S. cerevisiae CLN2oe strain, stronger effect = higher value
Method in brief: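 Here, growth inhibition in a cell-cycle-altered yeast strain after compound exposure was quantified against vehicle control growth.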

[10] = NCI Yeast Anticancer Drug Screen. Data for the cln2 rad14 strain (AID 165);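 further: 0% = growth equal to vehicle treated cultures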; conditions: S. cerevisiae cln2 rad14 strain, stronger effect = higher value
Method in brief: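 Growth of compound-exposed yeast (cln2 rad14 genotype) measured and expressed as inhibition relative to vehicle.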

[11] = NCI Yeast Anticancer Drug Screen. Data for the bub3 strain (AID 167); conditions: S. cerevisiae bub3 mutant strain, stronger effect = higher value
Method in brief: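 Growth of a checkpoint-deficient yeast mutant is measured after compound exposure. Values represent inhibition relative to vehicle.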

[12] = NCI Yeast Anticancer Drug Screen. Data for the wt2 strain (AID 169);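 further: 0% = growth of vehicle-treated yeast cultures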; conditions: S. cerevisiae wt2 strain growth inhibition, stronger effect = higher value
Method in brief: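 Genetically defined yeast strains from a DNA-repair/cell-cycle panel were used. Compound-exposed yeast growth was measured, and the inhibition was calculated relative to vehicle treatment.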

[13] = NCI Yeast Anticancer Drug Screen. Data for the mlh1 strain (AID 171);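 further: 0% = growth of vehicle-treated control cultures of the same strain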; conditions: S. cerevisiae mlh1 strain growth inhibition, stronger effect = higher value
Method in brief: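 Here the genetically defined yeast mutant is grown with each compound, and the extent to which its growth falls below that of vehicle-exposed cells is reported.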

[14] = NCI Yeast Anticancer Drug Screen. Data for the sgs1 strain (AID 173);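 further: 0% = growth of vehicle-only control cultures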; conditions: S. cerevisiae sgs1 mutant, stronger effect = higher value
Method in brief: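 Relative growth inhibition, referenced to vehicle, was determined in a yeast strain with a defined alteration affecting DNA damage repair or cell cycle control after compound exposure.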

[15] = NCI Yeast Anticancer Drug Screen. Data for the mlh1 rad18 strain (AID 175); conditions: S. cerevisiae mlh1 rad18 strain growth inhibition, stronger effect = higher value
Method in brief: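 In this whole-cell yeast screen, a strain with altered DNA damage repair is challenged with compound, and its growth is measured against matched vehicle-treated controls.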

[16] = NCI Yeast Anticancer Drug Screen. Data for the rad18 strain (AID 177); conditions: S. cerevisiae rad18 mutant growth inhibition, stronger effect = higher value
Method in brief: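 Screen uses a yeast strain with a defined lesion in DNA damage repair; compound effect is read as loss of growth compared to untreated vehicle cultures.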

[17] = at 5.0 µM (retest, dose inferred, filed as 0.5)
[18] = at 50.0 µM (retest, dose inferred, filed as 5.0)

Measured: growth inhibition

COc1cc(C2c3cc4c(cc3[C@@H](Nc3ccc(N)cc3)C3COC(=O)[C@H]23)OCO4)cc(OC)c1O (stereo partly specified)
inactive: [2]; at 1.2 µM -35% | [2]; at 3.7 µM 64% | [3]; at 1.2 µM -2% | [3]; at 3.7 µM 12% | [3]; at 11.0 µM 63% | [4]; at 1.2 µM -16% | [4]; at 3.7 µM 66% | [6]; at 1.2 µM 14% | [7]; at 1.2 µM 2% | [7]; at 33.0 µM 37% | [8]; [17] 18% | [9]; at 1.2 µM 0% | [9]; at 3.7 µM 62% | [9]; at 33.0 µM 41% | [10]; [17] 20% | [11]; at 1.2 µM -33% | [11]; at 3.7 µM 55% | [11]; [17] 22% | [12]; at 1.2 µM -1% | [12]; at 3.7 µM 42% | [13]; at 1.2 µM -4% | [14]; at 1.2 µM 16% | [16]; at 1.2 µM -11%
active: [1]; at 1.2 µM 92% | [1]; at 3.7 µM 92% | [1]; at 11.0 µM 95% | [1]; at 33.0 µM 92% | [1]; at 100.0 µM 87% | [2]; at 11.0 µM 95% | [2]; at 33.0 µM 94% | [2]; at 100.0 µM 88% | [3]; at 33.0 µM 85% | [3]; at 100.0 µM 89% | [4]; at 11.0 µM 94% | [4]; at 33.0 µM 95% | [4]; at 100.0 µM 90% | [5]; at 1.2 µM 91% | [5]; at 3.7 µM 95% | [5]; [17] 92% | [5]; at 11.0 µM 95% | [5]; at 33.0 µM 94% | [5]; [18] 95% | [5]; at 50.0 µM 82.8% | [5]; at 100.0 µM 88% | [6]; at 3.7 µM 89% | [6]; [17] 70% | [6]; at 11.0 µM 95% | [6]; at 33.0 µM 93% | [6]; [18] 96% | [6]; at 50.0 µM 90% | [6]; at 100.0 µM 88% | [7]; at 3.7 µM 71% | [7]; at 11.0 µM 95% | [7]; at 100.0 µM 92% | [8]; [18] 94% | [8]; at 50.0 µM 85.3% | [9]; at 11.0 µM 92% | [9]; at 100.0 µM 88% | [10]; [18] 90% | [10]; at 50.0 µM 85.9% | [11]; at 11.0 µM 92% | [11]; at 33.0 µM 85% | [11]; [18] 93% | [11]; at 50.0 µM 84.8% | [11]; at 100.0 µM 85% | [12]; at 11.0 µM 92% | [12]; at 33.0 µM 94% | [12]; at 100.0 µM 93% | [13]; at 3.7 µM 74% | [13]; at 11.0 µM 93% | [13]; at 33.0 µM 93% | [13]; at 100.0 µM 90% | [14]; at 3.7 µM 77% | [14]; at 11.0 µM 92% | [14]; at 33.0 µM 94% | [14]; at 100.0 µM 88% | [15]; [17] 70% | [15]; [18] 94% | [15]; at 50.0 µM 85.9% | [16]; at 3.7 µM 72% | [16]; at 11.0 µM 93% | [16]; at 33.0 µM 93% | [16]; at 100.0 µM 85%

C[C@]12CCC(=O)C=C1CC[C@@H]1C2CC[C@@]2(C)C1CC[C@@H]2OC(=O)C12OC1CCC2=O (stereo partly specified)
active: [1]; at 33.0 µM 83% | [1]; at 100.0 µM 96% | [2]; at 100.0 µM 96% | [3]; at 33.0 µM 94% | [3]; at 100.0 µM 97% | [4]; at 33.0 µM 92% | [4]; at 100.0 µM 97% | [5]; at 33.0 µM 79% | [5]; [18] 87% | [5]; at 50.0 µM 86.2% | [5]; at 100.0 µM 95% | [6]; at 33.0 µM 90% | [6]; [18] 86% | [6]; at 50.0 µM 88.8% | [6]; at 100.0 µM 97% | [7]; at 33.0 µM 75% | [7]; at 100.0 µM 96% | [8]; [18] 93% | [8]; at 50.0 µM 88.7% | [9]; at 100.0 µM 96% | [11]; at 33.0 µM 79% | [11]; [18] 96% | [11]; at 50.0 µM 84.5% | [11]; at 100.0 µM 96% | [12]; at 33.0 µM 91% | [12]; at 100.0 µM 96% | [13]; at 33.0 µM 94% | [13]; at 100.0 µM 97% | [14]; at 33.0 µM 95% | [14]; at 100.0 µM 96% | [15]; [18] 92% | [15]; at 50.0 µM 85.4% | [16]; at 33.0 µM 83% | [16]; at 100.0 µM 97%
inactive: [1]; at 1.2 µM 0% | [1]; at 3.7 µM 23% | [1]; at 11.0 µM 37% | [2]; at 1.2 µM -2% | [2]; at 3.7 µM -9% | [2]; at 11.0 µM 8% | [2]; at 33.0 µM 66% | [3]; at 1.2 µM 9% | [3]; at 3.7 µM 25% | [3]; at 11.0 µM 69% | [4]; at 1.2 µM -8% | [4]; at 3.7 µM -11% | [4]; at 11.0 µM 27% | [5]; at 1.2 µM -15% | [5]; at 3.7 µM -4% | [5]; [17] -16% | [5]; at 11.0 µM 29% | [6]; at 1.2 µM 5% | [6]; at 3.7 µM 14% | [6]; [17] 6% | [6]; at 11.0 µM 33% | [7]; at 1.2 µM -9% | [7]; at 3.7 µM -11% | [7]; at 11.0 µM 5% | [8]; [17] 8% | [9]; at 1.2 µM 10% | [9]; at 3.7 µM 12% | [9]; at 11.0 µM 14% | [9]; at 33.0 µM 39% | [10]; [17] 39% | [10]; [18] 67% | [10]; at 50.0 µM 65.1% | [11]; at 1.2 µM 1% | [11]; at 3.7 µM 23% | [11]; [17] 27% | [11]; at 11.0 µM 45% | [12]; at 1.2 µM -3% | [12]; at 3.7 µM 9% | [12]; at 11.0 µM 36% | [13]; at 1.2 µM 19% | [13]; at 3.7 µM 17% | [13]; at 11.0 µM 51% | [14]; at 1.2 µM 18% | [14]; at 3.7 µM 24% | [14]; at 11.0 µM 57% | [15]; [17] -21% | [16]; at 1.2 µM 9% | [16]; at 3.7 µM 14% | [16]; at 11.0 µM 39%
